From PubChem BioAssay
PP1 inh: blocks human PP1-alpha phosphatase, a PP5 counter-screen. purified PP1alpha, OMFP fluorescence. inhibition, % at 6.7 µM. 320,000 tested, 0.9% active. AID 2235;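 active = inhibition above the mean inhibition of all tested compounds plus 3 SD, computed separately for each screening campaign, cut at about 15% in these data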
Target sequence (P62136 whole entry, looked up): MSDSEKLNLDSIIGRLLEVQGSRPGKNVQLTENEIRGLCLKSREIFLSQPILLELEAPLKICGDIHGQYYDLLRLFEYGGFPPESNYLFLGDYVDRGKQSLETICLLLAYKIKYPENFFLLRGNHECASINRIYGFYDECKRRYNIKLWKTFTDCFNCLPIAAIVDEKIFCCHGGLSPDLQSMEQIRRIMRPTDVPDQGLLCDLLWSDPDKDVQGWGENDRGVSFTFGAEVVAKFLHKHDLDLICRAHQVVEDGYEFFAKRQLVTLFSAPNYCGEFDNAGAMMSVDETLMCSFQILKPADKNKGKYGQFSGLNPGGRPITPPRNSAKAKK
PG9 Ab binder: PG9 antibody binding by small molecule; TR-FRET gp120-PG9 antibody binding; inhibition, % at 6.7 µM; 360,000 tested, 0.43% active; AID 624416; in the data active = inhibition above about 8.5%
PP5 primary: inhibitors of human protein phosphatase 5 (PP5); inhibition, % at 6.7 µM; P53041; purified PP5c, OMFP substrate fluorescence; AID 1987; 320,000 tested, 0.18% active;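 active = inhibition above the campaign's mean inhibition across all tested compounds plus 3 SD, cut at about 9.5% in these data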
GASC-1 inh: human JMJD2C demethylase inhibition | Q9H3R0 | GST-JMJD2C(1-420) H3K9me3 demethylation, DELFIA europium | inhibition, % at 2.35 µM | 330,000 tested, 0.069% active | AID 2099;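 active = more than half of a compound's replicate wells show inhibition beyond 50%, single wells judged on their own value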;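 note: signal counts dimethyl H3K9 product captured on neutravidin plate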
Rev-erbA mod: Rev-erb alpha (human) modulation | Rev-erbα–FITC-DNA binding, fluorescence polarization, 90 min | activity, % at 10 µM | 370,000 tested, 0.79% active | AID 1259318;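 active = activity above about 14%, limit read from the data; passing the limit was not always enough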
proKLK7 act: activates the human kallikrein-7 zymogen. AID 652039. 370,000 tested, 0.9% active. activation, % at 7 µM. P49862. purified proKLK7, EDANS-DABCYL substrate fluorescence; 100% is mature enzyme control, 0% vehicle;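 active = activation above the mean of all tested compounds plus 3 SD, computed per campaign excluding outliers beyond control limits, cut at about 13% in these data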
Target sequence (P49862 whole entry, looked up): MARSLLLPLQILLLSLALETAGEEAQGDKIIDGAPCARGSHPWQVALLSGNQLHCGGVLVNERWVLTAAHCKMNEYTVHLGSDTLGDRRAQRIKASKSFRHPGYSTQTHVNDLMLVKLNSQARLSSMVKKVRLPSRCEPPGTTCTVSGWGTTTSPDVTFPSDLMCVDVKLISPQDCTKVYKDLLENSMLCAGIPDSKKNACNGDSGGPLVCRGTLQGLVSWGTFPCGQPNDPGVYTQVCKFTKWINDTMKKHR
KLK7 act conf: confirmation of human kallikrein-7 zymogen activators; shares compounds with proKLK7 act; activation, % at 7 µM; 3,200 tested, 68% active; purified proKLK7, EDANS-DABCYL substrate fluorescence; scaled: vehicle 0, mature enzyme 100; AID 686949;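 active = activation, as change over the incubation, above the mean of all tested compounds plus 3 SD, cut at about 13% in these data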
EDANS-DABCYL int: counter-screen for kallikrein-7 activators: EDANS-DABCYL optical interference; shares compounds with proKLK7 act; EDANS-DABCYL substrate fluorescence interference, no enzyme, 4 h; solvent 0%, active enzyme control 100%; activation, % at 7 µM; 3,200 tested, 80% active;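 active = activation above the all-compound mean plus 3 SD, ignoring values outside control-based bounds, cut at about 4.8% in these data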;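 note: value is the 4 h activation minus the activation read at time zero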
Each line names hits and unclear results; the compound was inactive in the other large screens (follow-up assays come after a bar, where shown). Rows were chosen to be rich in hits. Some 2.8% of all compounds tested hit in one or more screens of this group.

CCOc1ccc(C(=O)CSc2nnc(SCc3ccc(Cl)cc3)s2)cc1	none (no result: PP1 inh, PG9 Ab binder, PP5 primary, GASC-1 inh)
CCCCOC(=O)c1ccc(NC(=O)CSC2=Nc3ccccc3C3CC=NN23)cc1 (centres undefined)	none
COc1ccc(-c2cc(C(=O)OCc3ccccn3)c3ccccc3n2)cc1	proKLK7 act 22 | KLK7 act conf inactive | EDANS-DABCYL int inactive
Cc1ccc2c(c1)c1c3n2CCN=C3CCC1	proKLK7 act 30 | KLK7 act conf inactive | EDANS-DABCYL int 9.7
Cc1cc(-c2nc3cccnc3s2)ccc1NS(=O)(=O)c1cccs1	proKLK7 act 71 | KLK7 act conf 66 | EDANS-DABCYL int 57
CC(=O)N1C[C@@H](CO)[C@@H](N(C)C(=O)Nc2cccc3ccccc23)C[C@H]1c1ccccc1	none (no result: PP1 inh, PP5 primary, GASC-1 inh)
C=CCN1[C@H](C)[C@H](c2ccccc2)Oc2cc(Br)ccc2S1(=O)=O	none (no result: PP1 inh, PP5 primary, GASC-1 inh)
O=S(=O)(Nc1ccc(-c2nc3cccnc3s2)cc1)c1ccccc1F	proKLK7 act 99 | KLK7 act conf 66 | EDANS-DABCYL int 73
COc1ccc(Cn2c(=S)[nH]c3cc(OC)c(OC)cc3c2=O)cc1	none
COc1cccc(CN(C)Cc2cc(=O)oc3cc(O)c(Cl)cc23)c1	proKLK7 act 38 | KLK7 act conf 28 | EDANS-DABCYL int 37
Cc1ccc2cc3c(NC(=O)C(C)C)nn(C)c3nc2c1	proKLK7 act 15 | KLK7 act conf inactive | EDANS-DABCYL int inactive
Nc1cccc2c1C(=O)N(C(=O)c1ccc(Cl)c(S(=O)(=O)N3CCCCCC3)c1)C2=O	proKLK7 act 18 | KLK7 act conf 217 | EDANS-DABCYL int 233
Cc1cc(C)c2c(N)c(C(=O)NN3CC(=O)N(c4cccc(Cl)c4)CC3=O)sc2n1	proKLK7 act 13 | KLK7 act conf inactive | EDANS-DABCYL int inactive
COc1cc(/C=C/C(=O)Nc2ccncc2)cc(OC)c1OC	proKLK7 act 28 | KLK7 act conf inactive | EDANS-DABCYL int 18
CN1CCN(c2c(F)cc3c(=O)c(C(=O)O)cn4c3c2OCN4C)CC1	proKLK7 act 60 | KLK7 act conf 21 | EDANS-DABCYL int 30
CN(C)c1ccc2c(=O)cc[nH]c2c1	proKLK7 act 80 (no result: PP1 inh, PP5 primary, GASC-1 inh) | KLK7 act conf 72 | EDANS-DABCYL int 73
CN[C@@H]1[C@H](O)[C@@H](O[C@@H]2[C@@H](O)[C@H](O[C@H]3OC(CN)=CC[C@H]3N)[C@@H](N)C[C@H]2N)OC[C@]1(C)O	none (no result: PP1 inh, PG9 Ab binder, PP5 primary, GASC-1 inh, proKLK7 act)
CCn1c(Cc2cccs2)nnc1SCC(=O)Nc1ccc2c(c1)OCCO2	none (no result: PP1 inh, PG9 Ab binder, PP5 primary, GASC-1 inh)
O=C(C(=O)N1CCN(S(=O)(=O)c2cccc(C(F)(F)F)c2)CC1)c1cccc(C(F)(F)F)c1	none (no result: PP1 inh, PP5 primary, GASC-1 inh)
COc1cccc(N=c2oc3cc(O)ccc3cc2C(=O)NCC2CCCO2)c1 (centres undefined)	proKLK7 act 66 | KLK7 act conf inactive | EDANS-DABCYL int 6.5
O=C(NCCC1CCCCN1S(=O)(=O)c1ccc(F)cc1)C(=O)NCC1CCCO1 (centres undefined)	none
COc1cccc2cc(C(=O)NCC3CCCO3)c(=O)oc12 (centres undefined)	none
CCS(=O)(=O)Nc1ccc(-c2nc3cccnc3s2)cc1	proKLK7 act 64 | KLK7 act conf 60 | EDANS-DABCYL int 68
COc1ccc(Cl)cc1C(=O)Nc1ccc(NC(C)=O)cc1	none
COc1ccc(S[C@]2(C(=O)N3CCCC3)CC(=O)N(c3ccsc3)[C@@H]2c2ccc(OC)cc2)cc1	none (no result: PP1 inh, PG9 Ab binder, PP5 primary, GASC-1 inh)
CCOC(=O)C1=C2c3ccc4ccccc4c3CC(C)(C)N2C(=O)C1=O	none
COc1cc(/C=C2\SC(=S)N(CC(=O)O)C2=O)ccc1OC(=O)c1ccco1	none
c1ccc(C[n+]2cccc3c4ccccc4ccc32)cc1	proKLK7 act 16 | KLK7 act conf 22 | EDANS-DABCYL int 28
COc1ccc(OC)c(/C=C/C(=O)N(C)CC(=O)Nc2cc(C)ccc2C)c1	proKLK7 act 21.1 | KLK7 act conf inactive | EDANS-DABCYL int 8.4
Nc1ccn([C@@H]2O[C@H](C(=O)N3CCN(CCO)CC3)[C@@H](O)[C@H]2O)c(=O)n1	none (no result: PP1 inh, PP5 primary, GASC-1 inh)
CC(C)(C)N(Cc1cn(Cc2ccccc2)nn1)S(=O)(=O)c1ccc(F)cc1Br	none (no result: PP1 inh, PG9 Ab binder, PP5 primary, GASC-1 inh)
COc1ccc(-c2c(C)oc3c(CN4CCN(C)CC4)c(O)ccc3c2=O)cc1	proKLK7 act 59 | KLK7 act conf 40 | EDANS-DABCYL int 50
CCCCC(=O)O[C@]1(C(=O)CO)[C@@H](C)CC2C3CCC4=CC(=O)C=C[C@]4(C)[C@@]3(F)C(O)C[C@@]21C (some centres undefined)	none (no result: PP1 inh, PG9 Ab binder, PP5 primary, GASC-1 inh, proKLK7 act)
CC(C)Cc1nnc(NS(=O)(=O)c2ccccc2)s1	none (no result: PP1 inh, PP5 primary, GASC-1 inh)
COc1cc(C2Nc3ccc4ccccc4c3C3=C2C(=O)CC(C)(C)C3)ccc1OC(C)C(=O)O (centres undefined)	proKLK7 act 24.1 | KLK7 act conf inactive | EDANS-DABCYL int 12.7
Cc1ccc(NC(=O)CN2C(=O)S/C(=C\c3cc(C)n(C)c3C)C2=O)cc1	proKLK7 act 19.6 | KLK7 act conf inactive | EDANS-DABCYL int inactive
COc1ccc(/C=C/C(=O)NC(=S)Nc2ccc(S(N)(=O)=O)cc2)cc1OC	proKLK7 act 19 | KLK7 act conf 13 | EDANS-DABCYL int 17
CCCC(=O)N1CCC(NS(=O)(=O)c2ccc3c(c2)CCN3C(C)=O)CC1	none (no result: PP1 inh, PG9 Ab binder, PP5 primary, GASC-1 inh)
O=C(/C=C/c1cccs1)Nc1nccs1	proKLK7 act 15 | KLK7 act conf inactive | EDANS-DABCYL int 17
Cc1cc(C)c2c(N)c(C(=O)NN3CC(=O)N(c4ccccc4)CC3=O)sc2n1	proKLK7 act 109 | KLK7 act conf 32 | EDANS-DABCYL int 38
CCOC(=O)c1c(NC2=NS(=O)(=O)c3ccccc32)sc2c1CCCCC2	none
Cc1cccc(OCC(=O)N2CCC3(CC2)CC(=O)c2ccccc2O3)c1	none
COc1ccc(NC(=O)N(C)C[C@H]2Oc3ccc(NC(=O)Cn4cnnn4)cc3C(=O)N([C@H](C)CO)C[C@@H]2C)cc1	none (no result: PP1 inh, PP5 primary)
COc1ccc(C(=O)Oc2cc3c4c(c2)C(C)=CC(C)(C)N4C(=O)C3=O)cc1OC	none
O=C1NC(c2ccc(O)cc2)Nc2ccccc21 (centres undefined)	proKLK7 act 28.5 | KLK7 act conf 25.2 | EDANS-DABCYL int 26.9
CC(C)NC(=O)c1cc(-c2cccs2)nc2ccccc12	none
COc1ccc(Oc2c(C)oc3c(CN(C)C)c(O)ccc3c2=O)cc1	proKLK7 act 14 | KLK7 act conf 32 | EDANS-DABCYL int 31
COC(=O)C1Cc2c([nH]c3ccccc23)CN1 (centres undefined)	proKLK7 act 19 | KLK7 act conf inactive | EDANS-DABCYL int 8.9
CCC(C)N(C(=O)Cn1nc(Cc2ccncc2)c2ccccc2c1=O)C(C)CC (centres undefined)	none (no result: PP1 inh, PG9 Ab binder, PP5 primary, GASC-1 inh)
CCOC(=O)C1=C2c3cc(OC)c(OC)cc3CC(C)(C)N2C(=O)C1=O	proKLK7 act 24.3 | KLK7 act conf inactive | EDANS-DABCYL int 5.9
